The panel holds about 83,000 compounds, 20% with a hit somewhere; the sample as a whole holds those more often.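 Percent growth is the endpoint: 0 to 100 indicates growth inhibition (40 means 60% inhibition), 0 means no net growth, and negative values indicate cell death.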 Unmarked numbers belong to inactive results. Active and inactive are the calls of the source. The calls were made as follows: active = growth percent below 10; inactive = the rest.

For 9 molecules, growth results are on record in PubChem BioAssay (NCI).

Among the test systems are RPMI-8226 leukemia; OVCAR-8 ovarian; OVCAR-5 ovarian; OVCAR-4 ovarian; SK-OV-3 ovarian; IGROV1 ovarian; OVCAR-3 ovarian; HS 578T breast; NCI/ADR-RES ovarian; T-47D breast; MDA-MB-435 melanoma; SW-620 colon; MCF7 breast; HCT-116 colon; HCC-2998 colon; KM12 colon; BT-549 breast.
Common to all, as to assay: NCI-60 one-dose screen, 48 h (100 = growth as untreated, 0 = no growth, -100 = all killed)
Conditions in all cases: 10 µM unless noted

Turning to `Oc1ccccc1C=Nc1ccccc1N=Cc1ccccc1O.[Cu+2]`, the growth is 19.1% in the assay on RPMI-8226 leukemia; 15.1% in the assay with OVCAR-8 ovarian; 103% in the assay with OVCAR-5 ovarian; 35.5% in the assay on OVCAR-4 ovarian; 76% in the assay with SK-OV-3 ovarian; 55.5% in the assay with IGROV1 ovarian. Besides, the growth was 71.7% in the assay on OVCAR-3 ovarian; 137% with HS 578T breast; 20.2% in the assay with NCI/ADR-RES ovarian; 20.2% with T-47D breast; 56% in the assay on MDA-MB-435 melanoma; 83.4% in the assay with SW-620 colon. The growth with MCF7 breast was 27.6%; with HCT-116 colon, 57.9%; with HCC-2998 colon, 74.2%; with KM12 colon it was 44.6%.

Turning to `Cc1scc2c1N(C(=O)CN1CCN(C)CC1)c1ccccc1NC2=O`, the growth with RPMI-8226 leukemia was 113%; in the assay on OVCAR-8 ovarian it was 102%; in the assay on OVCAR-5 ovarian, 118%; with OVCAR-4 ovarian, 101%; in the assay on SK-OV-3 ovarian it was 105%; with IGROV1 ovarian, 108%. Further, the growth with OVCAR-3 ovarian was 108%; with HS 578T breast, 112%; with NCI/ADR-RES ovarian, 108%; with T-47D breast it was 102%; with BT-549 breast, 110%; in the assay on MDA-MB-435 melanoma, 110%. For the same molecule, the growth with SW-620 colon is 112%; with HCT-116 colon, 111%; in the assay on HCC-2998 colon, 103%; in the assay on KM12 colon, 113%.

Take `CCCCN(CCCC)CCCOC(=O)c1ccc(N)cc1`: the growth is 68% with RPMI-8226 leukemia; 73% in the assay with OVCAR-8 ovarian; 97% in the assay on OVCAR-5 ovarian; 84.2% in the assay on OVCAR-4 ovarian; 83.3% in the assay with SK-OV-3 ovarian; 75.8% in the assay on IGROV1 ovarian. In addition, the growth in the assay on OVCAR-3 ovarian was 102%; in the assay with HS 578T breast, 82.2%; in the assay with NCI/ADR-RES ovarian, 94.2%; in the assay on T-47D breast it was 88%; with BT-549 breast, 82.4%; in the assay with MDA-MB-435 melanoma, -3.25% (active). In addition, the growth in the assay on SW-620 colon was 74.6%; in the assay on HCT-116 colon, 58.4%; with HCC-2998 colon, 87.6%; with KM12 colon it was 103%.

As to `O=[N+]([O-])c1ccc(N/N=C/c2c(O)ccc3ccccc23)nc1`, the growth is 31% in the assay with RPMI-8226 leukemia; 34.9% in the assay with OVCAR-8 ovarian; 77.5% in the assay on OVCAR-5 ovarian; 21.2% with OVCAR-4 ovarian; 50.9% in the assay on SK-OV-3 ovarian; 18.5% in the assay with IGROV1 ovarian. The growth in the assay with OVCAR-3 ovarian was 20.3%; with HS 578T breast, 117%; in the assay on NCI/ADR-RES ovarian, 27.3%; in the assay on T-47D breast it was 47.4%; with MDA-MB-435 melanoma, 58.5%; in the assay with SW-620 colon, 48.7%. Moreover, the growth in the assay on MCF7 breast is 17.3%; with HCT-116 colon, 25.9%; in the assay with HCC-2998 colon, 54.2%; in the assay with KM12 colon, 44.2%.

Take `COc1ccc2c(c1)C(=O)c1c-2c(OCCCN(C)C)nc2cc(Br)ccc12`: the growth with RPMI-8226 leukemia is 73.4%; in the assay with OVCAR-8 ovarian, 3.85% (active); with OVCAR-5 ovarian, -46% (active); with OVCAR-4 ovarian it was 88.6%; in the assay with SK-OV-3 ovarian it was 81.3%; in the assay on IGROV1 ovarian, 71.3%. Also, the growth in the assay with OVCAR-3 ovarian was 89.1%; in the assay on NCI/ADR-RES ovarian, 65.6%; in the assay with T-47D breast it was 84%; with BT-549 breast it was 89.7%; in the assay with MDA-MB-435 melanoma it was 90.2%; with SW-620 colon, 35.7%. The growth is 18.5% in the assay on MCF7 breast, 56.8% in the assay with HCT-116 colon, 69.6% with HCC-2998 colon and 69.7% with KM12 colon.

On to `Cn1cc(-c2csc(-c3c[nH]c4ncccc34)n2)c2cc(Br)cnc21`, for which the growth with RPMI-8226 leukemia was 61.8%; in the assay on OVCAR-8 ovarian, 22.4%; in the assay with OVCAR-5 ovarian, 82.3%; in the assay on OVCAR-4 ovarian, -34.6% (active); in the assay with SK-OV-3 ovarian, 0.893% (active); in the assay on IGROV1 ovarian it was 27.3%. Also, the growth was 20.6% in the assay on OVCAR-3 ovarian; 29.2% with NCI/ADR-RES ovarian; 20.7% in the assay with T-47D breast; 45.5% in the assay with BT-549 breast; 33.8% in the assay on MDA-MB-435 melanoma; 39.2% in the assay on SW-620 colon. The growth was 35% in the assay with MCF7 breast, 5.99% (active) in the assay on HCT-116 colon, 64.2% in the assay on HCC-2998 colon and 63.1% with KM12 colon.

As to `CSC1=Nc2c(c(C)c(-c3ccccc3)n2CCCN2CCCCC2)C2=NC(=O)C[C@H](C)N12`, the growth with RPMI-8226 leukemia was -51.1% (active); in the assay on OVCAR-8 ovarian, 44.6%; with OVCAR-5 ovarian it was 83.1%; in the assay on OVCAR-4 ovarian it was 43.6%; with SK-OV-3 ovarian it was 26.9%; in the assay on IGROV1 ovarian, 22.6%. Further, the growth was 24.5% with OVCAR-3 ovarian; 11% with HS 578T breast; 82.4% with NCI/ADR-RES ovarian; -2.25% (active) in the assay with T-47D breast; 26.3% with MDA-MB-435 melanoma; 61.5% in the assay on SW-620 colon. In addition, the growth in the assay on MCF7 breast was 13.9%; in the assay on HCT-116 colon, 42.9%; in the assay with HCC-2998 colon, 60.7%; with KM12 colon, 2.35% (active).

As to `CNc1ccc(CSc2ccc(Cl)cc2)cc1`, the growth in the assay with RPMI-8226 leukemia is 35.8%; in the assay with OVCAR-8 ovarian, 103%; in the assay on OVCAR-5 ovarian, 90.2%; in the assay with OVCAR-4 ovarian, 85.6%; in the assay on SK-OV-3 ovarian, 107%; in the assay on IGROV1 ovarian it was 81.9%. For the same molecule, the growth with OVCAR-3 ovarian was 109%; in the assay with HS 578T breast it was 123%; with NCI/ADR-RES ovarian it was 97%; in the assay with T-47D breast, 80.3%; with MDA-MB-435 melanoma it was 87.3%; in the assay with SW-620 colon, 109%. The growth was 96.2% in the assay on MCF7 breast, 91.3% with HCT-116 colon, 118% with HCC-2998 colon and 111% in the assay on KM12 colon.

Take `CCC1=C(c2ccc(OC)cc2)C(C)(C)Oc2cc(O)c(CN3CCCC3)cc21`: the growth in the assay on RPMI-8226 leukemia is 57.5%; in the assay with OVCAR-8 ovarian, 95.4%; in the assay on OVCAR-5 ovarian, 81.9%; in the assay with OVCAR-4 ovarian, 99.3%; in the assay with SK-OV-3 ovarian, 89.2%; with IGROV1 ovarian it was 87.1%. For the same molecule, the growth with OVCAR-3 ovarian is 83.4%; in the assay with NCI/ADR-RES ovarian, 84.6%; in the assay with T-47D breast, 68.2%; with BT-549 breast, 65.7%; in the assay with MDA-MB-435 melanoma it was 70.9%; with SW-620 colon, 89.7%. The growth is 89.7% in the assay on MCF7 breast, 46.9% in the assay on HCT-116 colon, 18.1% in the assay on HCC-2998 colon and 81.1% in the assay with KM12 colon.
